From PubChem BioAssay
Unmarked numbers belong to inactive results. For some of these results: Results with a measured potency or affinity are listed apart. Calls of active or inactive are those of the source. Unless noted, how the calls were made is not given here.

How the values were obtained:
[1] = antimalarial activity against Dd2 strain (AID 2302;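 active means growth inhibition above 50% at the single 2 µM test dose, taken to imply half-maximal potency below 2 µM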;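 further: 0% = DMSO untreated growth and 100% = chloroquine plus artemisinin killed control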); details: P. falciparum Dd2 in RBCs, LDH growth readout, 72 h; at 2 µM; hits give high values
[2] = HepG2 cytotoxicity, primary screen, cytotoxicity control for P. falciparum antimalarial project, cell-based, ATP luminescence (AID 2303;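 active means inhibition above 50%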;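 further: 0% = DMSO wells and 100% = digitonin-killed cells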); details: HepG2 viability, 24-48 h, at 10 µM, hits give high values
[3] = target: L-lactate dehydrogenase (Plasmodium falciparum (isolate CDC / Honduras)) (UniProt Q27743); experiment: PfLDH activity inhibition – cell lysate, 3D7 strain, counter-screen for P. falciparum growth inhibition project (AID 2304);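 further: 0% = vehicle and 100% = reference inhibitor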; details: P. falciparum 3D7 crude extract, LDH APAD/NBT absorbance; at 2 µM; hits give high values
[4] = inhibition of 3D7 malaria parasite growth – strain 3D7 (AID 2306);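 further: 0% = DMSO wells and 100% = chloroquine plus artemisinin control wells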; details: P. falciparum 3D7 erythrocytic growth, LDH absorbance, 72 h; at 2 µM; hits give high values
[5] = target: Calcium-dependent protein kinase 1 (Plasmodium falciparum (isolate 3D7)) (UniProt P62344); experiment: PfCDPK1 kinase inhibitors, biochemical, TCAMS library (AID 1159585; cut-off not given, nearly all actives have IC50 up to about 0.98 µM;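 further: inhibitors leave more ATP so luminescence rises with inhibition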); details: recombinant PfCDPK1, Kinase-Glo ATP depletion luminescence
[6] = target: Plasmodium falciparum protein kinase 6 (PK6, PF3D7_1337100) (UniProt Q8IDW1); experiment: PfPK6 kinase inhibitors, biochemical, TCAMS library (AID 1159586); details: recombinant PfPK6, Kinase-Glo ATP depletion luminescence
[7] = target: Protein kinase 7 (PK7), Plasmodium falciparum 3D7 (PF3D7_0213400) (UniProt Q7YTF7); experiment: inhibition of Plasmodium PK7 catalytic activity – biochemical, TCAMS antimalarial set, Kinase-Glo luminescence (AID 1159587); details: recombinant PfPK7, Kinase-Glo ATP depletion luminescence
[8] = target: Calcium-dependent protein kinase 4 (Plasmodium falciparum (isolate 3D7)) (UniProt Q8IBS5); experiment: PfCDPK4 kinase inhibitors, biochemical, TCAMS library (AID 1159588; cut-off not given, nearly all actives have IC50 up to about 0.91 µM); details: recombinant PfCDPK4, Kinase-Glo ATP depletion luminescence
Chain of Calcium-dependent protein kinase 4 (Plasmodium falciparum (isolate 3D7)) (Q8IBS5 whole entry, looked up): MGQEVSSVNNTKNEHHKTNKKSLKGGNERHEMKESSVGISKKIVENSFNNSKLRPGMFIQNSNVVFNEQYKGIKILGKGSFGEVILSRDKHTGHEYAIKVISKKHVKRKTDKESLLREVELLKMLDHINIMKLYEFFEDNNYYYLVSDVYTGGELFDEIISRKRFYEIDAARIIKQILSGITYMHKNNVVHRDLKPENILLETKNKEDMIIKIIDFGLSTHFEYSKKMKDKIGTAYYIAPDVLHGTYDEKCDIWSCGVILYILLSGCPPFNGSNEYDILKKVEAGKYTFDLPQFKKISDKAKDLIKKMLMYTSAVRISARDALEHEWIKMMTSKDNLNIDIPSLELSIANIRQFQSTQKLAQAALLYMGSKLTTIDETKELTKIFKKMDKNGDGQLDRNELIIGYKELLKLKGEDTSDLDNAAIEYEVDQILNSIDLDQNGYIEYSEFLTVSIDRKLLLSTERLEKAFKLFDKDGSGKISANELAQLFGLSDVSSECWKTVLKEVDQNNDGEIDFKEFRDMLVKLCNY

Chain of Protein kinase 7 (PK7), Plasmodium falciparum 3D7 (PF3D7_0213400) (Q7YTF7 1-343): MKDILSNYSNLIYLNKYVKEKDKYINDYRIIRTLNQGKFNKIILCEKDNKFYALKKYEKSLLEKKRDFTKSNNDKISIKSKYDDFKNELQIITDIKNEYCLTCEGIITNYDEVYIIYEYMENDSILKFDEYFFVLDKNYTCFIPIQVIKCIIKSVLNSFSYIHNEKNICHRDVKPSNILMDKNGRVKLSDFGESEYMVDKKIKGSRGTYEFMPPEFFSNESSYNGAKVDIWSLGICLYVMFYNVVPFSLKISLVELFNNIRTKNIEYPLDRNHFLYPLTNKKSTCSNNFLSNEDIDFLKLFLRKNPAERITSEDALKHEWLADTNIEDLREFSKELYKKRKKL
Chain of L-lactate dehydrogenase (Plasmodium falciparum (isolate CDC / Honduras)) (Q27743 whole entry, looked up): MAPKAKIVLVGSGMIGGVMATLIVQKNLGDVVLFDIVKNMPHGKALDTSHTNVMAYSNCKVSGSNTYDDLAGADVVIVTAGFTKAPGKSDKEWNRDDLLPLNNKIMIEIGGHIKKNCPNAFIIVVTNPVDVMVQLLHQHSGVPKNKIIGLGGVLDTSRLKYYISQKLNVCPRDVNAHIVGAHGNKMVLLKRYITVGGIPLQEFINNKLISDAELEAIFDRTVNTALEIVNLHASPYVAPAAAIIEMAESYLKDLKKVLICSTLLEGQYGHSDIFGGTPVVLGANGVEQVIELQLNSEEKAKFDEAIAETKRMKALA
Chain of Calcium-dependent protein kinase 1 (Plasmodium falciparum (isolate 3D7)) (P62344 whole entry, looked up): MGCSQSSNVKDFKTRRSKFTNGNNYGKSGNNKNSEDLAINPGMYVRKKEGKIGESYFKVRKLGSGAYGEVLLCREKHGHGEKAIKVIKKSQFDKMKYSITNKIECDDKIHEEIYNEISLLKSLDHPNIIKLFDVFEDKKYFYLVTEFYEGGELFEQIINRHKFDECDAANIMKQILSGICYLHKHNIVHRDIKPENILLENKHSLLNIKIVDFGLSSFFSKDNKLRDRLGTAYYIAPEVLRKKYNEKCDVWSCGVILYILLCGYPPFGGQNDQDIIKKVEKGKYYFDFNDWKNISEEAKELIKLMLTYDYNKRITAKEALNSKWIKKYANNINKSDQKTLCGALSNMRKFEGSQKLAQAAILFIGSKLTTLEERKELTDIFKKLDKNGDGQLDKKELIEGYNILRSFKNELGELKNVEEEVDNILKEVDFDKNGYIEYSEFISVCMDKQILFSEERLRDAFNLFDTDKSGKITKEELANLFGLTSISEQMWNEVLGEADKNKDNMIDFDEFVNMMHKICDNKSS
Chain of Plasmodium falciparum protein kinase 6 (PK6, PF3D7_1337100) (Q8IDW1 1-305): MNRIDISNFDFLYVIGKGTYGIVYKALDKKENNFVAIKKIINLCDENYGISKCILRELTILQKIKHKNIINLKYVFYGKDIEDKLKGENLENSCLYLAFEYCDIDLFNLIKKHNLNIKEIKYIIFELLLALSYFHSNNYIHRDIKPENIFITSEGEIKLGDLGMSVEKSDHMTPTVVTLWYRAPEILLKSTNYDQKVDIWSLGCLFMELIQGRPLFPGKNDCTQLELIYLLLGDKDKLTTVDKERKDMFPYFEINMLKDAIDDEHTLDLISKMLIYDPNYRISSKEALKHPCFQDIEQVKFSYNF

SMILES	growth inhibition [1]	inhibition [2]	inhibition [3] [%]	growth inhibition [4]	outcome [5]	outcome [6]	outcome [7]	outcome [8]
COc1cc2nc(Nc3ccc4c(cnn4Cc4ccccc4)c3)nc(Nc3ccc4c(cnn4Cc4ccccc4)c3)c2cc1OC	100% (active)	4%	7	99% (active)	inactive	inactive	inactive	inactive
CC(C)Cn1c(Sc2ccc(C#N)c([N+](=O)[O-])c2)nnc1-c1cccc(Cl)c1	95% (active)	24%	5	98% (active)	inactive	inactive	inactive	inactive
CCCC(C)c1ccc(N2C(N)=NC(N)=NC2(C)C)cc1 (stereo not drawn)	7%	51% (active)	2	90% (active)	inactive	inactive	inactive	inactive
CCC(CC)CN1C(=O)C(c2ccccc2)(c2ccccc2)N=C1N	81% (active)	14%	-3	97% (active)	inactive	inactive	inactive	inactive
CCN(CCCN1CCCCC1)c1cc(C)nc(Nc2ccc(C(C)C)cc2)n1	51% (active)	34%	2	100% (active)	inactive	inactive	inactive	inactive
O=C(CNC1=NCCN1)Nc1ccc(NC(=O)Nc2ccc(NC(=O)CNC3=NCCN3)cc2)cc1	75% (active)	-5%	-2	90% (active)	inactive	inactive	inactive	inactive
Cc1cccc2[nH]c(-c3cccc(-c4cccc(CNCCc5cccn5C)c4)c3)nc12	49%	4%	2	91% (active)	inactive	inactive	inactive	inactive
COc1cc(C=CC(=O)N2CCC3(CC2)CC(=O)c2ccccc2O3)cc(OC)c1OC	66% (active)	7%	-1	88% (active)	inactive	inactive	inactive	inactive
CC1(C)CN2CCCC2c2cc(NC(=O)/C=C/c3ccccc3Cl)ccc21 (stereo not drawn)	76% (active)	20%	0	88% (active)	inactive	inactive	inactive	inactive
CCCn1cc2c(ccc3nc(N)nc(N)c32)n1	0%	65% (active)	5	95% (active)	inactive	inactive	inactive	inactive
Cc1[nH]nc2cc(F)c(-c3cc(OC[C@@H](N)Cc4ccccc4)cnc3-c3ccoc3)cc12	15%	22%	6	95% (active)	inactive	inactive	inactive	inactive
Cc1cc(NC(=O)Nc2ccc3sccc3c2)c2ccccc2n1	57% (active)	41%	0	99% (active)	inactive	inactive	inactive	inactive
Cc1ccccc1C1CCN(c2ccc(C(=O)Nc3ccc(F)cc3)cn2)CC1	96% (active)	45%	-1	96% (active)	inactive	inactive	inactive	inactive
Cc1[nH]c(C)c(-c2ccc(Br)cc2)c(=O)c1Cl	77% (active)	22%	-2	94% (active)	inactive	inactive	inactive	inactive
CCCCNc1nc(NCCCC)c2c(C)c(Cc3ccccc3)c(NCCCC)nc2n1	84% (active)	69% (active)	-10	95% (active)	inactive	inactive	inactive	inactive
Cc1ccc(C)c(C2CCN(CCCCNC(=O)c3ccc(NC(=O)c4ccc(Cl)cc4)cc3)CC2)c1	13%	15%	7	94% (active)	inactive	inactive	inactive	inactive
Cc1ccc(-n2cc(CNCCc3ncc(C)[nH]3)c(-c3ccc(F)cc3)n2)cc1	12%	15%	-2	86% (active)	inactive	inactive	inactive	inactive
CC(CC(=O)NCC1(c2ccc(F)cc2Cl)CCOCC1)C(=O)c1ccc(Cl)cc1 (stereo not drawn)	91% (active)	6%	2	99% (active)	inactive	inactive	inactive	inactive
O=c1cc(NC[C@H]2CCC[C@@H]2NC2CCCc3c2[nH]c2ccccc32)[nH]c2ccccc12 (stereo partly drawn)	25%	6%	-6	101% (active)	inactive	inactive	inactive	inactive
CCOC(=O)C1CCN(CCOc2cc(NC(=O)/C=C/c3ccccc3Cl)ccc2Br)CC1	29%	6%	-2	87% (active)	inactive	inactive	inactive	inactive
COc1cccc(NC(=O)COc2ccc(C(=O)Nc3nc4ccccc4[nH]3)cc2)c1	29%	19%	0	99% (active)	inactive	inactive	inactive	inactive

SMILES	growth inhibition [1]	inhibition [2]	inhibition [3] [%]	growth inhibition [4]	outcome [5]	outcome [6]	outcome [7]	outcome [8]
CC[C@H](C)CNC(=O)c1cncc(-c2cccc(CN3CCC(N4CCCC4)CC3)c2)c1	5%	-1%	6	97% (active)	inactive	inactive	inactive	inactive
CC(C)C[C@H](Nc1ccc(C#N)c2ccccc12)C(=O)NC(C)(C)C12CC3CC(CC(C3)C1)C2	30%	19%	-1	96% (active)	inactive	inactive	inactive	inactive
COc1ccccc1CCN1CCC(CN(C)Cc2ccc(O)c(Cl)c2)CC1	52% (active)	19%	-3	101% (active)	inactive	inactive	inactive	inactive
COc1cccc(N(CCCN2C(=O)c3cccc4cccc(c34)C2=O)C(=O)c2ccccc2C)c1	70% (active)	20%	-7	86% (active)	inactive	inactive	inactive	inactive
Cc1cc(C(=O)NC2CCN(Cc3ccccc3)CC2)ccc1-c1nc2ccc(C(F)(F)F)cc2[nH]1	2%	19%	-1	95% (active)	inactive	inactive	inactive	inactive
Cc1ccc(-c2[nH]n3c(=O)c4c(nc3c2C)CCCC4)cc1	87% (active)	16%	-1	97% (active)	inactive	inactive	inactive	inactive
COc1ccc2nccc([C@@H](O)CN3CCC(NCc4nc5cc(F)c(F)cc5[nH]4)CC3)c2c1	36%	12%	-1	96% (active)	inactive	inactive	inactive	inactive
O=C(Nc1ccc(OC2CCN(Cc3ccsc3)C2)c(Cl)c1)c1ccco1 (stereo not drawn)	96% (active)	-6%	-5	93% (active)	inactive	inactive	inactive	inactive
CN=C(NO)NCCN(C)C	-5%	-1%	-2	88% (active)	inactive	inactive	inactive	inactive
Oc1ccc(Cl)cc1Nc1nc(C(F)(F)F)nc2ccccc12	63% (active)	16%	5	86% (active)	inactive	inactive	inactive	inactive
O=C(N[C@@H](Cc1ccccc1)[C@H](O)CNCCC(F)(F)F)c1cccc(CCC2CC2)c1	13%	-4%	5	87% (active)	inactive	inactive	inactive	inactive
COc1ccc(N2CCN(CCCCNC(=O)c3ccc(/C=C/c4ccc(Cl)c(Cl)c4)cc3)CC2)c(OC)c1	51% (active)	51% (active)	-8	101% (active)	inactive	inactive	inactive	inactive
Cc1cc(C)cc(OCC(O)CN(Cc2cc(Cl)cc(Cl)c2)C(=O)Nc2ccc(Cl)cc2)c1 (stereo not drawn)	43%	-9%	-2	97% (active)	inactive	inactive	inactive	inactive
CC(C)N1CCN(c2ccc(OCCCCN3CCN(c4cccc(Cl)c4Cl)CC3)cc2Cl)CC1	34%	63% (active)	-1	89% (active)	inactive	inactive	inactive	inactive
Cc1ccc2[nH]ncc2c1N(CC1CCCCC1)c1ccnc(Nc2ccc(OCC(O)CN3CC=CCC3)cc2)n1 (stereo not drawn)	79% (active)	29%	-4	100% (active)	inactive	inactive	inactive	inactive
C=CCNS(=O)(=O)c1ccc(NC(=O)C(C)Oc2ccc([N+](=O)[O-])cc2)cc1 (stereo not drawn)	100% (active)	14%	-3	101% (active)	inactive	inactive	inactive	inactive
CN1CCCC(OC(=O)c2ccccc2)C1 (stereo not drawn)	-2%	4%	-5	100% (active)	inactive	inactive	inactive	inactive
N#Cc1cc([N+](=O)[O-])ccc1-n1nc(-c2cccc(Cl)c2)n(Cc2ccco2)c1=S	100% (active)	12%	-1	101% (active)	inactive	inactive	inactive	inactive
COc1ccc(CNCCCCCCNCc2ccc(OC)c3ccccc23)c2ccccc12	49%	100% (active)	-5	102% (active)	inactive	inactive	inactive	inactive
COCCNCc1ncsc1-c1ccc2c(Nc3ccc(Oc4ccccc4)cc3)ccnc2c1	93% (active)	34%	-7	91% (active)	inactive	inactive	inactive	inactive
